Compound activity (PubChem)
Rows were chosen to be rich in hits. Some 3% of all compounds tested hit in one or more screens of this group.
IP6K1 inhibitor = Primary qHTS assay for small molecule inhibitors of Inositol hexaphosphate kinase 1 (IP6K1). activity change, % (series mostly up to about 58 µM). IP6K1 kinase, ADP-Glo luminescence, 2 h; active compounds read low. AID 1645851, 2021. 0.81% of 140,000 active. Inositol hexakisphosphate kinase 1 (Homo sapiens), Q92551; in the data active = activity change below about -25%; note: % is set by controls: 0 for no effect and ±100 for the full control effect
Target sequence (Q92551 whole entry, looked up): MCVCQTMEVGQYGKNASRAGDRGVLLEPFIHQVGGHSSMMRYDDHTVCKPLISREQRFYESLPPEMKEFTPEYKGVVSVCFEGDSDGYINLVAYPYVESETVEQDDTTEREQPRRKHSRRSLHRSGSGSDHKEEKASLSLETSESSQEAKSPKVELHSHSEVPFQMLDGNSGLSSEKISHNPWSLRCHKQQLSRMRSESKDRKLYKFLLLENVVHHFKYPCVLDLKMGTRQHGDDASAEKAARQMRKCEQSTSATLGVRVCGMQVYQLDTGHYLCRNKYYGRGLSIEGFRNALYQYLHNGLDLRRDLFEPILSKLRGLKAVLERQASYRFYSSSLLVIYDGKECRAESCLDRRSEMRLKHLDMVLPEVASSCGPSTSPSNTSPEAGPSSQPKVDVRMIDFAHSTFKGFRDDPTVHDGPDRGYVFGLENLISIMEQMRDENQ
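ADP-Glo luminescence measures ADP made by human IP6K1 during a 2 h RT reaction with ATP/IP6 (mix at 1.3 mM/130 uM); top library doses 57.5 and 19.1 uM final.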
SNCA expr inhib = Primary qHTS assay for inhibitors of alpha-synuclein gene (SNCA) expression; HEK-293 SNCA-luciferase knock-in, luminescence, 24 h; Potency, µM (titrated, usually from 57.2 µM), for the others: top-dose activity change, negative = inhibition, hits mostly inhibitors; 0.17% of 140,000 active;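 note: potency is the fitted concentration of half-maximal effect; plate controls were DMSO cells for no effect and cell-free wells for full effect; nearly all actives have a fitted effect of over 45% in size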
KDM5B inhibitor = Primary screen for KDM5B Histone Demethylases FDH-coupled qHTS. Lysine-specific demethylase 5B (Homo sapiens), Q9UGL1. KDM5B demethylase, FDH-coupled NADH fluorescence (FDH is formaldehyde dehydrogenase). Potency, µM (titrated, usually from 57.7 µM), usual class: inhibitors. 2.6% of 220,000 active; note: potency is the fitted concentration of half-maximal effect; 0% is about no effect; nearly all actives have a fitted effect of over 70% in size
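Coupled FDH/NAD⁺ fluorescence readout. KDM5BΔAP 200 nM final; compound titration, 10 min RT preincubation; substrate mix 12.5 µM H3K4me3, 25 µM 2-OG, 50 µM Fe(II), 100 µM ascorbate, 0.25 mM NAD⁺, 0.25 U/mL FDH; ΔRFU over 30 min.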
SNCA viab count = GF-AFC viability counterscreen for inhibitors of alpha-synuclein gene (SNCA) expression; HEK-293-SNCA-luc viability, GF-AFC fluorescence, 24 h; Potency, µM (top dose mostly 57.1 µM), for inactives: top-dose activity change, negative = cytotoxicity, usual class: cytotoxic; 0.12% of 150,000 active;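 note: potency is the fitted concentration of half-maximal effect; 0% = DMSO-treated cells and -100% = medium-only wells without cells; nearly all actives have a fitted effect of over 30% in size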
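HEK-293-SNCA-luc cells (1500/well) plated 24 h, then exposed 24 h to a dilution series; GF-AFC added 30 min at 37C, fluorescence 405/540 nm; normalised to medium-only and DMSO wells, Hill fit.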
* hit, by the source's call; i = inactive; ? = inconclusive; . = no result given; [ ] = remark or other dose. Unless noted, calls come from the whole dose curve; as a rule, active = well fitted curve in the direction sought with a large enough effect; inconclusive = small, poorly fitted or top-dose-only effect, or another doubt; inactive = no such curve, though single readings can be large; an effect the other way counts as inactive or inconclusive.

SMILES	IP6K1 inhibitor	SNCA expr inhib	KDM5B inhibitor	SNCA viab count
O=C(NCc1nnc2n1C(C(=O)O)CC2)c1ccc2c(c1)OC(F)(F)O2 (stereo not drawn)	0	-2%	25µM*	-5%
CCc1ccc(CN2CCCC23Cc2ccccc2CNC3=O)cc1 (stereo not drawn)	-16	?	i	-1%
O=C(NCc1ccc(F)cc1)c1nc(-c2cccc(C(F)(F)F)c2)c2ccccn12	15	-5%	i	13%
O=C1[C@@H]2C[C@@H](CN2Cc2ccccc2)Oc2ccccc2N1Cc1ccccc1	11	-30%[87.6 µM]	?	-17%[87.6 µM]
COCCN1Cc2nc(Nc3ccc(C(F)(F)F)cc3)ccc2OCC1=O	-17	6%[87.6 µM]	25µM*	-13%[87.6 µM]
Cc1nn(-c2ccccc2)c2c1C(C1CC1)N(C1CN(C(=O)NC(C)c3ccccc3)C1)C2=O (stereo not drawn)	10	.	.	.
COC[C@@H]1CN(c2ncccn2)C[C@H]1C(=O)O	1	-3%	16µM*	5%
N#Cc1cccc(-c2ccnc(N[C@H]3CO[C@H]4[C@@H]3OC[C@@H]4NC(=O)N3CCOCC3)n2)c1	-6	-17%	32µM*	8%
CN(C)c1ccc(-c2nnnn2[C@H]2CO[C@H]3[C@@H]2OC[C@H]3OC(=O)Nc2ccc(Oc3ccccc3)cc2)cc1	10	-18%	13µM*	-6%
CC(NS(=O)(=O)Cc1ccc(F)cc1)c1ccccn1 (stereo not drawn)	.	.	i	.
COCCNc1nc2c(S(=O)(=O)c3ccc(C)cc3)nnn2c2ccccc12	-3	8%	79µM*	9%
O=c1c2nc(-c3cccnc3)ccc2ncn1-c1ccc(F)cc1F	21	3%[87.6 µM]	i	-18%[87.6 µM]
CCOCC1(C)COc2ccc(C(=O)NCc3ccc(F)cc3)cc2N1 (stereo not drawn)	9	7%[87.6 µM]	?	-8%[87.6 µM]
Clc1ccc(Oc2cccc(CN3CCN(C4CCNC4)CC3)c2)cc1 (stereo not drawn)	25	15%	16µM*	1%
Cc1noc(C)c1[S+](=O)([O-])N1CC2(C1)NC(=O)c1ccccc1O2	-4	16%[87.6 µM]	i	5%[87.6 µM]
O=C(NCc1cccc(F)c1)c1ccc(N2CC3CC(C2)[C@H]2CCCC(=O)N2C3)nc1 (stereo partly drawn)	33	3%	i	-5%
CCOc1ccccc1N1CC(c2nc3ccccc3n2CCOc2ccc(OC)cc2)CC1=O (stereo not drawn)	8	?	?	?
CC(C)(C)C(=O)NCc1ccc(-c2csc(NC3CC3)n2)s1	.	.	i	.
CCCCNC(=O)Cc1csc2nc(C)c(-c3cc(C)n(-c4cc(F)ccc4C)n3)c(=O)n12	5	-9%	?	-15%
O=C(NCc1nnc2ccc(-c3ccccc3)nn12)c1ccco1	4	8%	28µM*	0%
OC1(CNc2cc(C(F)(F)F)nc(N3CCCC3)n2)CCCNCC1 (stereo not drawn)	1	1%	25µM*	4%
CCCn1c(Sc2ccc(C)cc2)nc2c1c(=O)[nH]c(=O)n2C	.	.	i	.
FC(F)(F)c1cccc2c(N3CCC4(CCCN4Cc4ncc[nH]4)CC3)ccnc12	37	73%	28µM*	-9%
COc1ccc(-c2cc3c(=O)n(CCNC(=O)c4ccc(F)c(F)c4)ccn3n2)cc1	-1	97%	?	-2%
COCCOc1ncccc1-c1noc([C@@H]2CCCN2Cc2ccc(CO)o2)n1	-12	-11%[87.6 µM]	?	-1%[87.6 µM]
SMILES	IP6K1 inhibitor	SNCA expr inhib	KDM5B inhibitor	SNCA viab count
CC1(C(=O)NCc2ccccc2)CN(Cc2ccccc2)Cc2ccc(N3CCOCC3)nc21 (stereo not drawn)	8	-20%	22µM*	-26%
Cc1ccc2c(C(=O)N(C)C)cnn2c1	0	5%[87.6 µM]	32µM*	0%[87.6 µM]
c1ccc(-c2noc(-c3cncnc3NCC3CCCO3)n2)cc1 (stereo not drawn)	5	82%	?	-12%
Cc1cccc(Cc2cnc(NC(=O)c3nn(C)c(=O)c4ccccc34)s2)c1	.	.	i	.
c1ccc2c(-c3csc(NC4CC4)n3)c[nH]c2c1	.	.	i	.
Clc1cccc(Nc2cc3c(cn2)CN(Cc2cccnc2)CCN3)c1	34	27%[87.6 µM]	?	-25%[87.6 µM]
Cc1ccc(-c2noc([C@@H]3Cc4nc[nH]c4CN3CC3CCCCC3)n2)cc1	-14	-3%[87.6 µM]	?	-18%[87.6 µM]
C[C@@H](NC(=O)c1ccc(Cl)cc1)c1onc(-c2ccc(F)cc2)c1C(=O)O	-2	7%[87.6 µM]	i	4%[87.6 µM]
Cc1noc2c(NC(C)C)cc(-c3cccs3)nc12	-24	-5%[87.6 µM]	i	2%[87.6 µM]
Cc1nc(CN2C[C@H](C(=O)NCCOc3ccccc3)C[C@@H]2c2ccc(F)cc2)cs1	-3	-29%[87.6 µM]	?	-29%[87.6 µM]
Cc1cn2nc(C(=O)Nc3ccc(OC(F)(F)F)cc3)cc2c(N2CCSCC2)n1	-9	9%	25µM*	7%
O=C1NCCCCCCN(C(=O)c2ccoc2)[C@H]2C[C@H](C(=O)N3CCN(c4ccccn4)CC3)C[C@@H]12	12	4%	32µM*	-7%
COc1ncc(-c2ccc3ncn(-c4ccc(F)cc4F)c(=O)c3n2)cn1	14	30%[87.6 µM]	40µM*	-7%[87.6 µM]
CN(C)C(=O)NC1CCN(c2nccc(Nc3ccccc3Cl)n2)CC1	1	-5%	.	4%
Clc1cccc(Nc2cnc3ccc(N4CCOCC4)nn23)c1	-19	61%[87.6 µM]	32µM*	14%[87.6 µM]
Cc1nn(C)c(C)c1-c1ccnc(NCCC2(O)CCN(C)CC2)n1	1	-19%	?	-8%
Cc1ccc(C)c(-c2cc3c(=O)n(CCNC(=O)c4ccccc4F)ccn3n2)c1	-7	?	i	-9%
Cc1cccc(-n2nc(-c3c(C)nc4scc(CC(=O)NC5CCCCC5)n4c3=O)cc2C)c1C	1	?	25µM*	?
CC(C)COC(=O)N1C[C@H](C(N)=O)[C@H]2c3ccccc3N(CC3CC3)C(=O)[C@]21C	-1	.	.	.
Cc1cccc(-n2ncc3c(N4CCCCCC4)ncnc32)c1	19	?	?	5%
O=C(Nc1ccc(Cl)cc1Cl)N1CCc2[nH]c3ccc(F)cc3c2C1	-8	-9%	32µM*	?
Cc1ccc(-c2ccc3nnc(CNC(=O)c4ccccc4C)n3n2)cc1C	-1	4%	28µM*	-13%
CNS(=O)(=O)CCNc1nc(-c2ccccn2)nc2c1c(C)nn2C	-2	-11%	22µM*	4%
COc1ccc(C(=O)C(C)OC(=O)C2CCCN2)cc1 (stereo not drawn)	.	.	i	.
CC(C)C(=O)N1CCCCCCNC(=O)[C@@H]2C[C@@H](C(=O)N3CCN(c4ccccn4)CC3)C[C@@H]21	2	-13%	25µM*	-2%
SMILES	IP6K1 inhibitor	SNCA expr inhib	KDM5B inhibitor	SNCA viab count
C#CCNC(=O)c1nc(-c2cc(Cl)cc(Cl)c2)c2ccccn12	10	-26%[87.6 µM]	10µM*	3%[87.6 µM]
Cc1cc(CN(C)c2ccc(-c3nc(-c4ccccc4F)no3)cn2)on1	-2	2%	32µM*	0%
Cc1cccc(CNc2ncncc2-c2nc(-c3ccccc3)no2)c1	-1	5%	?	4%
COCCN1CC(C(=O)N2CCN(c3ncccc3C#N)CC2)CCC1=O (stereo not drawn)	5	2%	32µM*	-6%
CC(Oc1ccccc1Cl)C(=O)N1CCN(CCc2ccccn2)CC1 (stereo not drawn)	-6	12%	i	6%
O=c1cc(N2CCOCC2)oc2c(NCc3cnccn3)nccc12	-22	2%[87.6 µM]	35µM*	-2%[87.6 µM]
